# Laboratory results as given in PubChem BioAssay AID865 (The Scripps Research Institute Molecular Screening Center, 2007).
# Some of the results follow. Unmarked numbers belong to inactive results. Calls of active or inactive are those of the source.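 How the source made its calls: active means activation above the screen-wide mean activation plus 3 SD (cut at about 8% in these data); inactive means the rest.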
# Assay: nonspecific BLA reporter activation – CHO NFAT-bla cells, FRET readout, counter-screen for GALR2 agonist project, confirmation (AID 865);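 further: 0% = DMSO with PBS wells and 100% = thapsigargin positive control wells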
# Settings: beta-lactamase FRET activation, at 5.6 µM, active compounds read high
row,Compound,activation
1,COc1ccc(Nc2oc(-c3ccccc3Cl)nc2C#N)cc1,-0.84%
2,O=[N+]([O-])c1ccccc1SNc1ccccn1,-1.98%
3,CC(=O)Oc1ccc(C(C)=O)c2c1OCCO2,-1.79%
4,COc1ccc(C(=O)CN2C(=O)NC(C)(c3ccc(C)cc3)C2=O)cc1OC (stereo unspecified),-1.81%
5,COCCN(CCOC)S(=O)(=O)c1ccc(C(=O)Nc2nc3c(s2)CCc2ccccc2-3)cc1,2.54%
6,CCN(C(=O)CSc1ncn[nH]1)c1cccc2ccccc12,-1.97%
7,O=C1COc2ccc(NC(=O)N3CCN(c4ccc(F)cc4)CC3)cc2N1,-0.56%
8,CC1(C)CC(=O)C=C(NCCN2CCNCC2)C1,-2.3%
9,CC/C(C)=N/Nc1nc2sc3c(c2c(=O)[nH]1)CC(C)(C)OC3,-1.22%
10,Fc1ccc(N2N=C(c3cccs3)CC2c2ccco2)c(F)c1 (stereo unspecified),0.42%
11,CCOc1ccc2nc(Nc3nc4ccc(NC(C)=O)cc4s3)sc2c1,59.5% (active)
